Results on eleven molecules are retold here after PubChem BioAssay (EPA / NIEHS).

Read-out in assay [1]: ABC Transporter (ABCB11), ABCB11 (gene 8647)
The experiment in a line: CLD_ABCB11_6hr: CellzDirect (CLD) Gene Expression Assay for ABC Transporter (ABCB11) at 6 hours (AID 2283675).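 Note: hits raise ABCB11 mRNA level so AC50 marks induction.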 The gist of the method:
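Read-out was ABCB11 mRNA gain of signal by quantitative nuclease protection assay, relative to 0.2% DMSO vehicle, 6 h post-dose. Cells were primary human hepatocytes from two donors, treated across multiple concentrations; phase-contrast cytotoxicity noted yes/no.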

Assay [2] is described as follows: CLD_ACTIN_6hr: CellzDirect (CLD) Gene Expression Assay for Baseline Control (Actin) at 6 hours (AID 2283676).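 Note: active means increased actin mRNA relative to DMSO vehicle.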 The gist of the method:
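Baseline actin transcript level measured by qNPA (S1 nuclease protection, chemiluminescence) in human hepatocyte cultures 6 h after chemical exposure; 0.2% DMSO vehicle as reference, cytotoxicity noted from morphology.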

Read-out in assay [3]: Cytochrome P450 2B6 (Homo sapiens) (UniProt P20813)
In words: CLD_CYP2B6_6hr: CellzDirect (CLD) Gene Expression Assay for xenobiotic metabolism (CYP2B6) at 6 hours (AID 2283677).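 Note: actives raise CYP2B6 transcript above DMSO baseline so AC50 marks an inducer.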 The essentials: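 CYP2B6 transcript levels, read by chemiluminescent qNPA, were fitted for increase versus DMSO baseline; cultured human liver hepatocytes from two donor preparations were harvested 6 h after exposure to test chemicals at multiple concentrations.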

Assay [4] is described as follows: CCTE_Padilla_ZF_144hpf_TERATOSCORE: (Legacy) CCTE's 144 Hour Post-fertilization zebrafish Assay Teratoscore, Padilla Lab (AID 2283679; active = hit-call score of the fitted dose curve at least 0.9, where 1 is the maximum; inactive = score below 0.9;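 for AC50: zebrafish embryos with chorions exposed by immersion from 6-8 hpf to 5 dpf with daily renewal; teratogenicity score from eye scoring of death hatching and malformations at 144 hpf; higher score means more developmental defects relative to DMSO baseline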). The essentials:
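Larvae scored by eye at 144 hpf for death, hatching and malformations after a day in clean Hanks'. Before that, daily-renewed exposure at 80 uM (0.4% DMSO, 26C) from roughly 6-8 hpf through 5 dpf, 4 embryos per chemical.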

Read-out in assay [5]: Glyceraldehyde-3-phosphate dehydrogenase (Homo sapiens) (UniProt P04406)
The experiment in a line: CLD_GAPDH_6hr: CellzDirect (CLD) Gene Expression Assay for Baseline Control (Glyceraldehyde 3-phosphate dehydrogenase) at 6 hours (AID 2283681).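 Note: active means increased signal relative to DMSO vehicle.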 The essentials: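 GAPDH baseline-control readout from qNPA (S1 nuclease digestion, probe hybridization, chemiluminescence) in lysates of cultured human hepatocytes harvested 6 h post-dosing. Chemicals tested at multiple concentrations versus 0.2% DMSO vehicle; microscopy-based cytotoxicity flagged yes/no.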

Read-out in assay [6]: xenobiotic metabolism (CYP1A2), CYP1A2 (gene 1544)
In words: CLD_CYP1A2_24hr: CellzDirect (CLD) Gene Expression Assay for xenobiotic metabolism (CYP1A2) at 24 hours (AID 2283683). The gist of the method: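 CYP1A2 mRNA induction measured by quantitative nuclease protection (chemiluminescent) in human primary hepatocytes 24 h after multi-concentration chemical dosing with daily fresh solutions. DMSO (0.2%) baseline; positive-direction fitting; morphology-based cytotoxicity noted.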

Read-out in assay [7]: Cytochrome P450 2B6 (Homo sapiens) (UniProt P20813)
The experiment in a line: CLD_CYP2B6_24hr: CellzDirect (CLD) Gene Expression Assay for xenobiotic metabolism (CYP2B6) at 24 hours (AID 2283686). The essentials:
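qNPA chemiluminescent measurement of mRNA at 24 hours in human primary hepatocyte cultures from two donor preparations, with daily fresh dosing and 0.2% DMSO vehicle as baseline. Morphology-based cytotoxicity flagged yes/no.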

Read-out in assay [8]: glucuronosyltransferase (UGT1A1), UGT1A1 (gene 54658)
The experiment in a line: CLD_UGT1A1_24hr: CellzDirect (CLD) Gene Expression Assay for glucuronosyltransferase (UGT1A1) at 24 hours (AID 2283696). The gist of the method:
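UGT1A1 transcript induction was measured by quantitative nuclease protection assay (chemiluminescence) in human hepatocyte cultures 24 h after daily fresh dosing, with 0.2% DMSO as vehicle and baseline.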

Read-out in assay [9]: Cytochrome P450 3A4 (Homo sapiens) (UniProt P08684)
In words: CLD_CYP3A4_48hr: CellzDirect (CLD) Gene Expression Assay for xenobiotic metabolism (CYP3A4) at 48 hours (AID 2283698). The gist of the method:
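CYP3A4 induction read by qNPA chemiluminescence after 48 h, with fresh dosing solutions on consecutive days, in cultured human hepatocytes (two donors). Vehicle 0.2% DMSO as baseline; microscopy-based cytotoxicity annotated yes/no alongside data.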

Read-out in assay [10]: Cytochrome P450 2B6 (Homo sapiens) (UniProt P20813)
The experiment in a line: CLD_CYP2B6_48hr: CellzDirect (CLD) Gene Expression Assay for xenobiotic metabolism (CYP2B6) at 48 hours (AID 2283699).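 Note: actives raise transcript level above DMSO so potency reflects induction.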 The essentials:
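CYP2B6 transcript induction, read by quantitative nuclease protection (S1 digestion, chemiluminescent detection) 48 h after dosing, is fitted upward against 0.2% DMSO. Cultured human liver primary cells, two donor preparations, received fresh chemical daily over multiple concentrations.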

Read-out in assay [11]: xenobiotic metabolism (CYP1A2), CYP1A2 (gene 1544)
The experiment in a line: CLD_CYP1A2_48hr: CellzDirect (CLD) Gene Expression Assay for xenobiotic metabolism (CYP1A2) at 48 hours (AID 2283703). The essentials:
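Cytotoxicity was flagged yes/no from morphology, while CYP1A2 transcript induction was detected by qNPA chemiluminescence after a 48-hour exposure. Human primary hepatocyte cultures from separate donors received fresh dosing solutions daily over two days, with 0.2% DMSO as vehicle and baseline.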

Read-out in assay [12]: Broad substrate specificity ATP-binding cassette transporter ABCG2 (Homo sapiens) (UniProt Q9UNQ0)
In words: CLD_ABCG2_48hr: CellzDirect (CLD) Gene Expression Assay for ABC Transporter (ABCG2) at 48 hours (AID 2283704).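 For AC50: potency for induction of ABCG2 mRNA above the DMSO baseline.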 The essentials: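 ABCG2 transcript measured at 48 h by quantitative nuclease protection (chemiluminescent) and fitted for increase relative to 0.2% DMSO. Hepatocyte cultures from separate donors got fresh compound daily over two days; morphology annotated cytotoxicity.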

Read-out in assay [13]: xenobiotic metabolism (CYP1A1), CYP1A1 (gene 1543)
In words: CLD_CYP1A1_48hr: CellzDirect (CLD) Gene Expression Assay for xenobiotic metabolism (CYP1A1) at 48 hours (AID 2283705). The gist of the method: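 CYP1A1 transcript measured by quantitative nuclease protection (chemiluminescent) 48 h after two daily treatments of human hepatocyte cultures, versus 0.2% DMSO. Morphology-based cytotoxicity flags accompany data; two donor preparations used.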

Read-out in assay [14]: ABC Transporter (ABCB11), ABCB11 (gene 8647)
In words: CLD_ABCB11_48hr: CellzDirect (CLD) Gene Expression Assay for ABC Transporter (ABCB11) at 48 hours (AID 2283697). The essentials:
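Induction of ABCB11 mRNA relative to 0.2% DMSO, measured at 48 h by qNPA chemiluminescence. Cultured human hepatocytes (two donors) received fresh dosing solutions at several concentrations on two consecutive days.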

Read-out in assay [15]: Cytochrome P450 2C19 (Homo sapiens) (UniProt P33261)
In words: CLD_CYP2C19_6hr: CellzDirect (CLD) Gene Expression Assay for xenobiotic metabolism (CYP2C19) at 6 hours (AID 2283678). The gist of the method: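 CYP2C19 transcript induction was quantified by quantitative nuclease protection assay with chemiluminescent read-out, 6 h after dosing. Cells were primary human hepatocytes from two donor preparations, given fresh dosing solutions daily in 0.2% DMSO vehicle. Activity was relative to DMSO.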

Read-out in assay [16]: Glyceraldehyde-3-phosphate dehydrogenase (Homo sapiens) (UniProt P04406)
In words: CLD_GAPDH_48hr: CellzDirect (CLD) Gene Expression Assay for Baseline Control (Glyceraldehyde 3-phosphate dehydrogenase) at 48 hours (AID 2283706).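 Note: active means higher GAPDH mRNA than DMSO vehicle.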 The essentials:
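GAPDH baseline-control readout: qNPA chemiluminescent mRNA quantitation in human liver primary cells 48 h after daily dosing on two consecutive days, vehicle 0.2% DMSO; gain of signal fitted against DMSO, cytotoxicity flagged by phase-contrast morphology.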

Read-out in assay [17]: organic anion transporter (SLCO1B1), SLCO1B1 (gene 10599)
In words: CLD_SLCO1B1_48hr: CellzDirect (CLD) Gene Expression Assay for organic anion transporter (SLCO1B1) at 48 hours (AID 2283707). The essentials: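 SLCO1B1 transcript quantified by qNPA with chemiluminescent readout after 48 h of once-daily chemical exposure. Cultured human primary hepatocytes came from two donors, with 0.2% DMSO vehicle; positive-direction fitting against DMSO, cytotoxicity flagged by morphology.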

Several values for one entry are separate records, joined by “and”; a condition that tells them apart may be missing. Equal values may be shown once. Results filed as inconclusive are left out. Activity calls are given as the source filed them. Rule for the calls, unless noted: active = hit-call score of the fitted dose curve at least 0.9, where 1 is the maximum; inconclusive = response in the unintended direction; inactive = score below 0.9.

Broad substrate specificity ATP-binding cassette transporter ABCG2 (Homo sapiens), sequence (Q9UNQ0 whole entry, looked up): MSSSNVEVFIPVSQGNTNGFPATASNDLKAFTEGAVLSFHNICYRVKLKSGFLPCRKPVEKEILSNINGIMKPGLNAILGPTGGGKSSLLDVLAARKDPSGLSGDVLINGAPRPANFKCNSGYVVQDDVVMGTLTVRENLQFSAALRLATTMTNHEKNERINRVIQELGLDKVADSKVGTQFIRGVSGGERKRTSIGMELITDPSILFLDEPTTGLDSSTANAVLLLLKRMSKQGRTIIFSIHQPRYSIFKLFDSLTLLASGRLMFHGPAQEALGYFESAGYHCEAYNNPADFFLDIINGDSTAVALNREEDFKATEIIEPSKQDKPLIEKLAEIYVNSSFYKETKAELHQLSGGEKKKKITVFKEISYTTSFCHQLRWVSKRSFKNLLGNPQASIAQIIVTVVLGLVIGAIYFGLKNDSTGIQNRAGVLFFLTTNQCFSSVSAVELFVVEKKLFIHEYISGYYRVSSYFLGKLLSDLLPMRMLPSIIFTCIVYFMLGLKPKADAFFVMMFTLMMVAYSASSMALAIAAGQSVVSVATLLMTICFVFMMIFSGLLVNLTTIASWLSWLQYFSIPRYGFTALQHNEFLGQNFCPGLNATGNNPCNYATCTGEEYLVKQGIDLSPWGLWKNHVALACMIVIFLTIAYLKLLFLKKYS
Cytochrome P450 2C19 (Homo sapiens), sequence (P33261 whole entry, looked up): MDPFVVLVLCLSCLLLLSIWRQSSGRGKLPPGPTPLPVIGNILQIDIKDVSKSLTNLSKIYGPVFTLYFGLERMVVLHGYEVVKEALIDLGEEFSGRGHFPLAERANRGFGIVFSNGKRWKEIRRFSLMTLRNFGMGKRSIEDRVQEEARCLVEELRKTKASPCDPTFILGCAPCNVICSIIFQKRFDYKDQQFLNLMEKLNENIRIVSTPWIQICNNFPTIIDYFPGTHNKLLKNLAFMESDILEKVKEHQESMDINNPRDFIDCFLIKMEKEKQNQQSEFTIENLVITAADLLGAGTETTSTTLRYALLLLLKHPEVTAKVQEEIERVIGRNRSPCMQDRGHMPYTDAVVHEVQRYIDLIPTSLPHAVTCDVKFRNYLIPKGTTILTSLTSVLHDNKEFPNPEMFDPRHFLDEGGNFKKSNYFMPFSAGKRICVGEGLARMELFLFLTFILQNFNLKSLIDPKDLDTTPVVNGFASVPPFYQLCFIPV
Cytochrome P450 3A4 (Homo sapiens), sequence (P08684 whole entry, looked up): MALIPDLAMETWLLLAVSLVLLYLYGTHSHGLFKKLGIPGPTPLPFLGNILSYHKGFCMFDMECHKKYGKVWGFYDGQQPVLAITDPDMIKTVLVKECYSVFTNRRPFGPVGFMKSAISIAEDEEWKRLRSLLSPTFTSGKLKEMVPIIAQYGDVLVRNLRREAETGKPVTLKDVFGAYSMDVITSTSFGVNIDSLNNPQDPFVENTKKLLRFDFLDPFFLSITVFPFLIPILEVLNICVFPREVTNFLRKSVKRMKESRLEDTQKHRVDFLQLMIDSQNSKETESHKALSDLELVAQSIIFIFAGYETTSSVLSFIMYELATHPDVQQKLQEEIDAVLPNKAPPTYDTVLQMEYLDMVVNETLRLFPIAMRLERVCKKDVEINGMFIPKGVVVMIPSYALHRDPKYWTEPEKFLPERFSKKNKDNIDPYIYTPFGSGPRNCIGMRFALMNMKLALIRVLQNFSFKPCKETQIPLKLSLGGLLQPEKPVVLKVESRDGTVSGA
Glyceraldehyde-3-phosphate dehydrogenase (Homo sapiens), sequence (P04406 whole entry, looked up): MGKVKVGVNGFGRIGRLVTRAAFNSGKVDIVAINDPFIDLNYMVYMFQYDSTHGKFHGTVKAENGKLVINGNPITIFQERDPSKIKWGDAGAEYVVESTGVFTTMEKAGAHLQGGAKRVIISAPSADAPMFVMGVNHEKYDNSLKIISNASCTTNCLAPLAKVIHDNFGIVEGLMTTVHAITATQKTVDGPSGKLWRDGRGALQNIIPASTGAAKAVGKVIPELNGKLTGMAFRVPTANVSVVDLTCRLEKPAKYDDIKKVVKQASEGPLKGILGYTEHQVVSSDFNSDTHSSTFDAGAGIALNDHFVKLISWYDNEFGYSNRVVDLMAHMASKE

In the case of `C[C@H]1[C@H](c2ccc(Cl)cc2)SC(=O)N1C(=O)NC1CCCCC1`, the molecule was called inactive in assay [1], in assay [2], in assay [4], in assay [5] and in assay [8]. In addition, the AC50 was 3.09 µM (active) in [3]; 5.84 µM (active) in assay [6]; 2.58 µM (active) in assay [7]; 1.97 µM (active) in assay [9]; 1.9 µM (active) in assay [10]; 5.38 µM (active) in assay [11]. Also, the AC50 is 34.8 µM (active) in assay [12] and 34 µM (active) in assay [13].

In the case of `O=C(Nc1ccccc1)Nc1cnns1`, the molecule was called inactive in assay [1], in assay [2], in assay [4], in assay [14], in assay [9] and in assay [12]. Moreover, the concentration at half-maximal activity (AC50) in assay [10] is 5.63 µM (active); in assay [11], 3.38 µM (active); in [13] it was 20 µM (active).

In the case of `O=S(=O)(O)C(F)(F)C(F)(F)C(F)(F)C(F)(F)C(F)(F)C(F)(F)C(F)(F)C(F)(F)F`, the molecule was called inactive in assay [1], in assay [2], in assay [3], in assay [15], in assay [7] and in [8]. In addition, the outcome in assay [9], in assay [10], in assay [11], in assay [13], in assay [16] and in assay [17] was inactive. For the same molecule, the AC50 in [4] is 23.8 µM (active) and 45.6 µM (active) and 7.44 µM (active).

Turning to `CN1CSC(=S)N(C)C1`, the result in assay [1], in assay [3], in [15], in assay [5], in [8] and in assay [11] was inactive. Further, the molecule was called inactive in assay [12], in assay [13] and in assay [16]. Besides, the AC50 in [4] was 0.196 µM (active).

On to `CCC(C)Nc1c([N+](=O)[O-])cc(C(C)(C)C)cc1[N+](=O)[O-]` (stereo unspecified), for which the molecule was classed as inactive in assay [1], in assay [15], in [8] and in [12]. Also, the AC50 is 1.53 µM (active) in assay [3]; 3.63 µM (active) in assay [7]; 2.7 µM (active) in [9]; 2.44 µM (active) in [10]; 5.38 µM (active) in assay [11]; 3.77 µM (active) in assay [13].

On to `CC1(c2ccc(Oc3ccccc3)cc2)OC(=O)N(Nc2ccccc2)C1=O` (stereo unspecified), for which the outcome in [1], in assay [2], in [15], in assay [9], in [12] and in [16] was inactive. For the same molecule, the AC50 was 1.88 µM (active) in assay [3], 0.172 µM (active) in [4], 0.661 µM (active) in assay [11] and 3.38 µM (active) in [13].

For `CNC(=O)Oc1ccccc1OC(C)C`, the molecule was called inactive in assay [2], in [15], in assay [4], in assay [5], in assay [8] and in [11]. The molecule was classed as inactive in [13] and in assay [16]. In addition, the half-maximal activity concentration (AC50) was 3.21 µM (active) in [3], 1.6 µM (active) in assay [7], 3.99 µM (active) in [9] and 1.51 µM (active) in [10].

For `O=[N+]([O-])c1c(Cl)c(Cl)c(Cl)c(Cl)c1Cl`, the molecule was called inactive in [1], in [5], in [8], in assay [12] and in assay [17]. Besides, the AC50 in assay [3] is 20 µM (active); in assay [4], 31.1 µM (active); in assay [7], 4.02 µM (active); in assay [9] it was 3.39 µM (active); in assay [10], 1.9 µM (active); in assay [11], 3.86 µM (active). In addition, the AC50 in assay [13] was 3.97 µM (active).

Take `COc1cc(OC)nc(NC(=O)NS(=O)(=O)c2cc(NC=O)ccc2C(=O)N(C)C)n1`: the molecule was called inactive in [2], in [3], in assay [4], in assay [5], in [7] and in [8]. The call in assay [14], in [10], in [11], in [12], in assay [13] and in assay [16] was inactive. Moreover, the result in assay [17] was inactive.

Consider `CC(C)N(C(=O)COc1nnc(C(F)(F)F)s1)c1ccc(F)cc1`, for which the AC50 in assay [3] is 14.7 µM (active); in [4] it was 39.2 µM (active); in assay [7], 7.16 µM (active); in [9] it was 5.1 µM (active); in assay [10] it was 10.9 µM (active); in [13], 14.2 µM (active). Moreover, the molecule was called inactive in assay [5], in assay [8], in [11], in [12] and in [16].

In the case of `COP(=S)(OC)Oc1ccc(SC)c(C)c1`, the half-maximal activity concentration (AC50) in assay [3] was 4.74 µM (active); in assay [4], 16.1 µM (active); in assay [7], 20 µM (active); in [10], 4.48 µM (active); in [11] it was 6.69 µM (active); in assay [13] it was 33.4 µM (active). For the same molecule, the call in [8] and in assay [9] was inactive.

Usually AC50 stands for the concentration giving half of the maximal activity seen.
